# Data taken from PubChem BioAssay.
# “And” between values parts separate entries of the source, which are not always exact repeats. Equal entries are not always repeated. Some compounds were tested as several samples or in several runs, with calls that do not always agree. The source made the active and inactive calls.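 How the source made its calls, unless noted: active means inhibition at or above 50% relative to wild type and mutant plate controls; inactive means inhibition below 50%.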
# Legend:
# [1] = inhibitors of TNFa-induced NFkB p65 translocation, primary screen, imaging, HUVEC, MLSMR starter and 10KST1 sets (AID 438;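 active means inhibition above 20% together with a positive visual image hit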;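 further: compound added about 3h40 before a 20 min TNFalpha stimulation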;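 on inhibition: signal is the nuclear over cytoplasmic p65 intensity ratio per well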); details: HUVEC TNFa-induced p65 nuclear translocation; cell count: measured here: nuclei count (cytotoxicity indicator), at 2.08 µM; inhibition: at 2 µM, stronger effect = higher value, 0% TNFa-plus-vehicle, 100% no-TNFa wells
# [2] = inhibitors of mutant huntingtin aggregation, primary screen, imaging, exon1htt(103Q)mCFP cells, high-content imaging (AID 483;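 active means visual image review flags a hit and inhibition of aggregation exceeds 20%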;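 further: compound exposure lasted 3 days before fixation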;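 on nuclei count: percent of the per-plate median nuclei count of sample wells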); details: exon1htt(103Q)mCFP cell line, aggregate imaging, at 2 µM; inhibition of aggregation: stronger effect = higher value; nuclei count: measured here: cell count, toxicity
# [3] = inhibitors of E-selectin induction by TNFa, primary screen, imaging, HUVEC, immunofluorescence, MLSMR starter and 10KST1 sets (AID 487;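 active means visually confirmed hit in the image check and inhibition above 20%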;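 on inhibition: signal is fraction of cell area covered by stained E-selectin grains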;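 on nuclei count: 100% = median nuclei count of all wells on the same plate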); details: HUVEC TNFalpha-induced E-selectin immunofluorescence imaging, at 2 µM; inhibition: stronger effect = higher value; nuclei count: measured here: cell number, toxicity
# [4] = DUSP6 inhibitors restoring Erk phosphorylation by chemical complementation, primary imaging in DUSP6-transfected HeLa (AID 609;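 active means compounds giving at least 50% inhibition in the cell-based MKP-3 phosphatase rescue imaging test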;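 on inhibition: phospho-Erk level distribution per well compared with pooled transfected vehicle control wells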); details: HeLa MKP-3 transfected, phospho-Erk imaging KS statistic, at 10 µM, cells stimulated with TPA for 15 min
# [5] = biological target: Dual specificity protein phosphatase 6 (Homo sapiens) (UniProt Q16828); assay: as above; details: HeLa MKP-3 transfected, phospho-Erk imaging KS statistic; at 10 µM; stronger effect = higher value; cells stimulated with TPA for 15 min
# [6] = biological target: Voltage-gated potassium channel subunit beta-2 (Rattus norvegicus) (UniProt P62483); assay: KvBeta enzyme negative modulators, primary screen, biochemical, NADPH fluorescence (AID 622;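 active means fluorescence slope higher than the sample average by over 3 SD, cut at about -0.22 in these data, passing the limit was not always enough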;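 further: slope of raw intensity against log time taken from 70 to 1610 s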); details: recombinant KvBeta, 4-cyanobenzaldehyde reduction, at 10 µM, stronger effect = higher value
# [7] = biological target: Voltage-gated potassium channel subunit beta-2 (Rattus norvegicus) (UniProt P62483); assay: KvBeta positive modulators, primary screen, biochemical, NADPH fluorescence (AID 623;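 active means NADPH fluorescence slope more negative than the mean of all samples by about 3 SD, 99.7% confidence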;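 further: fluorescence intensity change per second fitted from 20 to 320 s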); details: Recombinant KvBeta, NADPH fluorescence decrease slope, 10 min; at 10 µM; stronger effect = lower value
# [8] = biological target: Alpha-2C adrenergic receptor (Homo sapiens) (UniProt P18825); assay: modulators of alpha2C/GIRK thallium flux, primary screen, cell-based, HEK293 alpha2C/GIRK1/2 (AID 624;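 active means fluorescence slope after compound addition differing from the mean of all screened samples at 99.7% confidence, in either direction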;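 further: slope of fluorescence ratio to pre-addition baseline per second over 15 to 24 s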); details: thallium flux BTC fluorescence, at 10 µM, actives lie on both sides
# [9] = inhibitors of larval lipid processing in zebrafish, primary screen, whole organism, PED6 fluorescence, gall bladder and intestine (AID 686;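 active means a full or partial loss of lipid-probe fluorescence in the fish gall bladder, intestine or both, judged by eye; inactive means no fluorescence loss, or compound toxic to the fish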;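 further: larvae 5 to 7 days old with five fish per well; signal comes from phospholipase A2 cleavage of quenched PED6 carried via bile; overnight exposure to compound and PED6 before scoring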); details: Zebrafish larvae PED6 lipid processing, fluorescence scoring; screened at 20 µM (by protocol)
# [10] = inhibitors of Chlamydomonas gravitaxis, primary screen, whole organism, Chlamydomonas reinhardtii, WT vs cilia-less mutant, absorbance, 96-well (AID 463189); details: OD600 absorbance, 2 days, at 10 µM, stronger effect = higher value;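 further: 0% = wild type cc124 cells in DMSO and 100% = ciliumless bld1 mutant cells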
# [11] = inhibitors of Sendai virus-induced IRF3 signaling, primary screen, TLR/RLR signaling modifier project, cell-based, Sendai virus stimulus, luciferase, 10K MLSCN set (AID 602276;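 active means inhibition at or above 50% at 10 µM; inactive means inhibition below 50%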;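 further: firefly luciferase from ISG56 promoter only with Renilla not read in this screen; 0% = Sendai virus plus DMSO and 100% = medium plus DMSO without virus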); details: HEK293 RL24 IRF3 luciferase reporter, at 10 µM, stronger effect = higher value
# [12] = inhibitors of poly I:C-induced TLR3 signaling, primary screen, cell-based, poly I:C stimulus, luciferase, 10K MLSCN set (AID 602277;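 active means inhibition of the reporter signal at or above 50%; inactive means inhibition below 50%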); details: HEK293-TLR3 RL24 IRF3 luciferase reporter, at 10 µM, stronger effect = higher value
# [13] = measured here: cell density z-score
# [14] = measured here: nuclear c-Myc green intensity z-score
# [15] = measured here: nuclear pErk red intensity z-score, stronger effect = higher value
# Alpha-2C adrenergic receptor (Homo sapiens), sequence (P18825 whole entry, looked up): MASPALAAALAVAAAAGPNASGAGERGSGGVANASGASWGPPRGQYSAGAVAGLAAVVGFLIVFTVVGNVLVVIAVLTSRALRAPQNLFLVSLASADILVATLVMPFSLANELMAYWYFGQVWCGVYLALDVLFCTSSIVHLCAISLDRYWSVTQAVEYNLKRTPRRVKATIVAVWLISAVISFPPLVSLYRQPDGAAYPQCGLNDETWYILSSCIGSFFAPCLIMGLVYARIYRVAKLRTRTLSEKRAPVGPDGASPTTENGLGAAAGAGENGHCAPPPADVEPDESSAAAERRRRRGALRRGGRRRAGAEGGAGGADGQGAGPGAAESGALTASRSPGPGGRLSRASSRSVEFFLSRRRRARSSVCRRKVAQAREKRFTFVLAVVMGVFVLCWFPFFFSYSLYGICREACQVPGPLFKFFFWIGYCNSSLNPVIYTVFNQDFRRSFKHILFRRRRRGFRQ
# Voltage-gated potassium channel subunit beta-2 (Rattus norvegicus), sequence (P62483 whole entry, looked up): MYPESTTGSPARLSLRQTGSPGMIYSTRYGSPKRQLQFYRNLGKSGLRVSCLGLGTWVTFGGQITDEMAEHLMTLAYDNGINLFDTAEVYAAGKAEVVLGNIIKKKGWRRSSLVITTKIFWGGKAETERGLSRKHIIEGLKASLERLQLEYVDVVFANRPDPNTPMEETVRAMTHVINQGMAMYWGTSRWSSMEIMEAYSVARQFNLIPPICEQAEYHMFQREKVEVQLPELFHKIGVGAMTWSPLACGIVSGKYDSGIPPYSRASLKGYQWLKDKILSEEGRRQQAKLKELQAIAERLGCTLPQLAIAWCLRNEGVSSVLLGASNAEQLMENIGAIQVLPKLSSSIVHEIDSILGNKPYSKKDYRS
# Dual specificity protein phosphatase 6 (Homo sapiens), sequence (Q16828 whole entry, looked up): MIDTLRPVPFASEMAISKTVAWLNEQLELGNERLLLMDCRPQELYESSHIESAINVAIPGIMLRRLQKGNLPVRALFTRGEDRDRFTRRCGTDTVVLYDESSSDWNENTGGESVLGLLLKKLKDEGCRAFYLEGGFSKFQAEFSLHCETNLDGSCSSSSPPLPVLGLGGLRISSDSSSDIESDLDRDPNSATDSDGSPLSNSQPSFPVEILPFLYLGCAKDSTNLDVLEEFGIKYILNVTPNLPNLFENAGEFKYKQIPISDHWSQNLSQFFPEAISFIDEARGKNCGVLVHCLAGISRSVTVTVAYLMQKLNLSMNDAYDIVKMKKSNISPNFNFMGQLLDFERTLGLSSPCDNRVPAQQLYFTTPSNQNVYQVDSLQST
Structure (SMILES),cell count [1],inhibition [1],inhibition of aggregation [2],nuclei count [2] [%],inhibition [3],nuclei count [3] [%],"z-score [4, 13]","z-score [4, 14]","z-score [4, 15]",inhibition [5],fluorescence slope [6],NADPH fluorescence slope [7],slope [8],outcome [9],inhibition [10],inhibition [11],inhibition [12]
O=C(NC1CCS(=O)(=O)C1)N1CCCCC1 (stereo not given),486,0.6% (inactive),-3.3% (inactive),106,-68.8% (inactive),126,-0.342,1.35,0.612,1.6e-07% (inactive),-0.485 (inactive),-6.6e-05 (inactive),0.00544 (inactive),inactive,-28.4% (inactive),11.2% (inactive),18.8% (inactive)
COC(=O)c1cc(Br)c(=O)n(CCc2ccc(F)cc2)c1,595,-7.1% (inactive),-4.6% (inactive),93.4,6.1% (inactive),151,-0.681,0.872,1.23,1.9e-07% (inactive),-0.324 (inactive),-5.7e-05 (inactive),0.00485 (inactive),active; no signal in intestine only,-7.76% (inactive),4.86% (inactive),5.55% (inactive)
O=C(O)c1cccnc1Nc1cccc(C(F)(F)F)c1,579,-0.7% (inactive),7.2% (inactive),55.6,-109% (inactive),125,-1.55,-0.913,0.921,3.59% (inactive),-0.507 (inactive),-5.7e-05 (inactive),0.00519 (inactive),inactive,0.869% (inactive) and -7.21% (inactive),17.3% (inactive),24.1% (inactive)
CCn1cc(C(=O)O)c(=O)c2cc(F)c(N3CCNCC3)cc21,576,-6.9% (inactive),13% (inactive),87.7,-31% (inactive),108,0.515,-1.04,1.05,-6.41% (inactive),-0.472 (inactive),1.5e-05 (inactive),0.00555 (inactive),inactive,-5.87% (inactive),-0.442% (inactive),10.8% (inactive)
C[C@]12CCC(=O)C=C1CC[C@@H]1[C@@H]2[C@@H](O)C[C@@]2(C)[C@H]1CC[C@]2(O)C(=O)CO,526,1.3% (inactive),-3.8% (inactive),63.5,-35.4% (inactive),94.1,-3.38,-0.793,-0.0815,5.42% (inactive),-0.459 (inactive),-3.2e-05 (inactive),0.00455 (inactive),inactive,2.91% (inactive) and -18.2% (inactive),4.18% (inactive),38.7% (inactive)
Cn1c(=O)c2c3c(sc2n2c(SCc4ccccc4)nnc12)CCCC3,550,-5.3% (inactive),1.8% (inactive),103,-44% (inactive),99.3,-0.0166,-0.0898,-0.287,4.37% (inactive),-0.371 (inactive),-1.7e-05 (inactive),0.00552 (inactive),inactive,32.4% (inactive),-3.8% (inactive),97.9% (active)
CC(=O)[C@H]1[C@H](C#N)C[C@H]2[C@@H]3CC=C4C[C@@H](O)CC[C@]4(C)[C@H]3CC[C@@]21C,645,-9.3% (inactive),-4.8% (inactive),106,-91.5% (inactive),119,0.975,-0.917,-0.46,-2.46% (inactive),-0.457 (inactive),-4e-05 (inactive),0.00539 (inactive),inactive,14.4% (inactive),10.7% (inactive),42.4% (inactive)
CCOC(=O)CSc1nc(N)c2c3c(sc2n1)CCCC3,682,-4.4% (inactive),-8.1% (inactive),97.3,5.9% (inactive),146,-0.0379,1.11,-0.851,-3.95% (inactive),-0.363 (inactive),-5.9e-05 (inactive),0.0064 (inactive),inactive,-8.25% (inactive),12.5% (inactive),4.94% (inactive)
CC(NCCc1ccc(O)cc1)C(O)c1ccc(O)cc1 (stereo not given),713,-4.6% (inactive),-2.5% (inactive),107,-109% (inactive),123,0.779,0.516,-1.29,1.48% (inactive),-0.474 (inactive),-9.7e-05 (inactive),0.00504 (inactive),inactive,4.91% (inactive),7.45% (inactive),39.2% (inactive)
Cc1nc2sccn2c(=O)c1CCN1CCC(=C(c2ccccc2)c2ccc(F)cc2)CC1,635,-7.7% (inactive),5% (inactive),114,-100% (inactive),123,-1.15,0.767,0.616,17.3% (inactive),-0.433 (inactive),-1.2e-05 (inactive),0.00383 (inactive),inactive,24.7% (inactive) and 164% (active),18.4% (inactive),19.4% (inactive)
